16 compounds from PubChem BioAssay (NCI) can be followed below.

Common to all, as to assay: NCI-60 one-dose screen, 48 h (100 = growth as untreated, 0 = no growth, -100 = all killed)
For assay [1], the system named is T-47D breast. The settings on record: 10 µM.
Assay [2] has as its system MDA-MB-435 melanoma. Conditions: 10 µM.
For assay [3], the system named is SW-620 colon. Conditions: 10 µM.
The subject of assay [4] is MCF7 breast.
The subject of assay [5] is HCT-116 colon. Conditions: 10 µM.
Assay [6] concerns HCC-2998 colon. Conditions: 10 µM.
The test system of assay [7] is KM12 colon. Conditions: 10 µM.
Assay [8] relates to BT-549 breast. Conditions: 10 µM.

Several values for one entry are separate records, joined by “and”; a condition that tells them apart may be missing. Equal entries are not always repeated. The panel holds about 83,000 compounds, 20% with a hit somewhere; the sample as a whole holds those more often.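 Single-dose data. Exposure time 48 hours. Values below 10 considered active.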 Activity calls are given as the source filed them.

On to `CC(C)(C)CC(C)(C)c1ccc(OCCO)cc1`, for which the growth in assay [1] is 105% (inactive); in assay [2] it was 115% (inactive); in assay [3], 109% (inactive); in assay [4] (10 µM) it was 137% (inactive); in assay [5], 102% (inactive); in assay [6] it was 110% (inactive). For the same compound, the growth in assay [7] was 99.4% (inactive).

On to `CC[N+](CC)=c1ccc2nc3c(cc(N)c4ccccc43)oc-2c1`, for which the growth in assay [1] was -44% (active); in assay [8], -53.4% (active); in assay [2] it was -82.2% (active); in assay [3] it was -25.2% (active); in assay [4] (10 µM), -46.3% (active); in assay [5], -27.1% (active). For the same compound, the growth was -78% (active) in assay [6] and -44.2% (active) in assay [7].

As to `CCCCCCCCCCCCCCCCCCOCC(COP(=O)([O-])OCC[N+](C)(C)C)OC` (stereo not given), the growth in assay [1] is 88% (inactive); in assay [8], 97.1% (inactive); in assay [2] it was 103% (inactive); in assay [3], 70.1% (inactive); in assay [4] (10 µM), 81.4% (inactive); in assay [5], 65.1% (inactive). Also, the growth in assay [7] was 29.7% (inactive).

As for `Nc1ccc2cc3ccc(N)cc3nc2c1`, the growth is 102% (inactive) and 2.81% (active) in assay [1]; 95.9% (inactive) and 69.1% (inactive) in assay [8]; 103% (inactive) and 23.4% (inactive) in assay [2]; 103% (inactive) and 10.5% (inactive) in assay [3]; 111% (inactive) and -21.7% (active) in assay [4] (10 µM); 109% (inactive) and 3.02% (active) in assay [5]. Further, the growth is 110% (inactive) and 16.7% (inactive) in assay [6]; 121% (inactive) and 9.1% (active) in assay [7].

Consider `Clc1cc(Cl)c(Cl)nn1`, for which the growth in assay [1] is 79.3% (inactive); in assay [8], 82.8% (inactive); in assay [2], 105% (inactive); in assay [3], 107% (inactive); in assay [4] (10 µM), 86.3% (inactive); in assay [5] it was 86.2% (inactive). The growth in assay [6] is 119% (inactive); in assay [7], 105% (inactive).

In the case of `CC1=CC(C)=Nc2ccc(Cl)cc2N1`, the growth in assay [1] is 102% (inactive); in assay [8] it was 108% (inactive); in assay [2], 107% (inactive); in assay [3], 98.8% (inactive); in assay [4] (10 µM), 101% (inactive); in assay [5] it was 100% (inactive). The growth in assay [6] is 103% (inactive); in assay [7], 100% (inactive).

Regarding `CO[C@H](C(=O)[C@@H](O)[C@@H](C)O)[C@@H]1Cc2cc3cc(OC4CC(OC5CC(O)C(O)C(C)O5)C(O)C(C)O4)c(C)c(O)c3c(O)c2C(=O)[C@H]1OC1CC(OC2CC(OC3CC(C)(O)C(O)C(C)O3)C(O)C(C)O2)C(O)C(C)O1` (stereo not given in full), the growth in assay [1] was 7.17% (active); in assay [8], -19.9% (active); in assay [2], -62.9% (active); in assay [3] it was -25.1% (active); in assay [4] (10 µM) it was -3.56% (active); in assay [5], 5.29% (active). Besides, the growth in assay [7] is -5.71% (active).

Consider `CC(C)C1=C(O)C2=C(C(=O)C1=O)C1(C)CCCC(C)(C)C1CC2O` (stereo not given), for which the growth in assay [4] (100 µM) was -23.1% (active) and -78.3% (active).

As for `COc1ccc(CC(=O)c2ccc(O)cc2O)cc1`, the growth is 182% (inactive) in assay [1]; 115% (inactive) in assay [2]; 111% (inactive) in assay [3]; 108% (inactive) in assay [4] (10 µM); 96.6% (inactive) in assay [5]; 107% (inactive) in assay [6]. The growth in assay [7] is 122% (inactive).

Turning to `NNc1c2ccccc2nc2ccccc12`, the growth in assay [1] was 74.6% (inactive); in assay [8] it was 43.8% (inactive); in assay [2] it was 49.4% (inactive); in assay [3], 43.9% (inactive); in assay [5] it was 40.1% (inactive); in assay [6], 57.1% (inactive). Also, the growth in assay [7] was 36.7% (inactive).

For `Cc1cc(NS(=O)(=O)c2ccc(N=Nc3cc(N=Nc4ccc(S(=O)(=O)Nc5cc(C)nc(C)n5)cc4)c4c(NC(=O)C(Cl)Cl)cccc4c3OC(=O)C(Cl)Cl)cc2)nc(C)n1` (tested in a mixture with another compound), the growth is 101% (inactive) and 87.1% (inactive) in assay [1]; 111% (inactive) and 99.7% (inactive) in assay [8]; 101% (inactive) and 111% (inactive) in assay [2]; 122% (inactive) and 104% (inactive) in assay [3]; 94.4% (inactive) and 78% (inactive) in assay [4] (10 µM); 105% (inactive) and 95.2% (inactive) in assay [5]. The growth in assay [6] was 107% (inactive) and 111% (inactive); in assay [7] it was 107% (inactive) and 106% (inactive).

As for `O=C(Nc1ccc(C(=O)O)c(O)c1)c1ccccc1`, the growth in assay [1] was 101% (inactive) and 104% (inactive); in assay [8], 104% (inactive); in assay [2] it was 99% (inactive) and 99.1% (inactive); in assay [3], 99% (inactive) and 113% (inactive); in assay [4] (10 µM), 102% (inactive) and 95.6% (inactive); in assay [5], 107% (inactive) and 101% (inactive). For the same compound, the growth in assay [6] is 102% (inactive) and 106% (inactive); in assay [7] it was 120% (inactive).

As to `Nc1nc(=S)c2ncn(C3OC(CO)C(O)C3O)c2[nH]1` (stereo not given), the growth in assay [1] is 121% (inactive) and 35.2% (inactive); in assay [8], 126% (inactive) and -1.38% (active); in assay [2], 109% (inactive) and 17.7% (inactive); in assay [3] it was 107% (inactive) and 35.9% (inactive); in assay [4] (10 µM), 123% (inactive) and 9.98% (active); in assay [5] it was 107% (inactive) and 17.3% (inactive). Moreover, the growth in assay [6] was 109% (inactive) and 23% (inactive); in assay [7], 104% (inactive) and 19.8% (inactive).

On to `N=S(c1ccccc1[N+](=O)[O-])c1ccccc1[N+](=O)[O-]`, for which the growth was -2.34% (active) in assay [1]; 84.7% (inactive) in assay [8]; 62.1% (inactive) in assay [2]; 17.9% (inactive) in assay [3]; -53.7% (active) in assay [4] (10 µM); 5.85% (active) in assay [5]. Moreover, the results for the growth in assay [6] and in assay [7] were 90.4% (inactive) and 88.8% (inactive), respectively.

Regarding `C[n+]1c2cc(N)ccc2cc2ccc(N)cc21`, the growth was -14.1% (active) and -9.22% (active) and -15% (active) in assay [1]; 2.1% (active) [middle of 4 runs] in assay [3]; -3.9% (active) [middle of 4 runs] in assay [4] (10 µM).

For `COC(=O)C1C(O)C(C)C(O)C(C)C=C(C)C2=C3C(=C(C)C(=O)c4c(O)c(c(C)c(OC(C)=O)c43)NC(=O)C(C)=C/C=C\C(C)C(O)C(C)C1O)OCO2` (stereo not given), the growth in assay [1] was 117% (inactive); in assay [2], 130% (inactive); in assay [3] it was 103% (inactive); in assay [4] (10 µM) it was 103% (inactive); in assay [5] it was 96% (inactive); in assay [6], 145% (inactive). For the same compound, the growth in assay [7] is 103% (inactive).
